Here are results for 98 molecules from PubChem BioAssay AID1063 (University of Pittsburgh Molecular Library Screening Center, 2008).

Among all 200,000 compounds or so, about 18,000 (9%) were called active. No stated cut-off is given here; in the data, active means inhibition above about 50%; inactive means the rest. The entries come from a sample that favours actives as a whole.

A word on the inhibition: it is the drop in the measured response relative to a control, in per cent.

This assay can be described thus: Leishmania major promastigote growth inhibition, primary screen (AID 1063).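 Further: promastigotes grown with compound for 44 hours at 28 °C.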 The conditions noted are these: Leishmania major promastigotes, resazurin fluorescence viability; at 10 µM; active compounds read high. A general note: Resazurin is reduced to fluorescent resorufin, in cell work by metabolically active cells.
`C/C(=N\OCC(=O)Nc1ccc(Br)cc1)c1cccs1`: the inhibition was -1.5% (inactive).

On to `CCn1nc(C)cc1C(=O)N1CCCC(C(=O)c2cccc(OC)c2)C1` (stereo not drawn), for which the inhibition was -7.56% (inactive).

In the case of `CCOC(=O)c1ccccc1NS(=O)(=O)c1ccc(OC)cc1`, the inhibition was 2.32% (inactive).

For the molecule `COC(=O)c1ccc(C2CC(=O)Nc3cc(OC)c(OC)cc32)cc1` (stereo not drawn), the inhibition was 53.2% (active).

In the case of `COc1ccc(N=C2SC(C(=O)Nc3ccc(F)cc3)CC(=O)N2C)cc1` (stereo not drawn), the inhibition was 20.6% (inactive).

Take `CCC(CC)c1nnc(NC(=O)c2nn(C)c(=O)c3ccccc23)s1`: the inhibition was 8.15% (inactive).

On to `COC(=O)c1ccc(C2C(Oc3ccccc3C)C(=O)N2CCc2ccc(OC)c(OC)c2)cc1` (stereo not drawn), for which the inhibition was 5.32% (inactive).

With `CN1C(=O)/C(=C\c2cc(Br)cs2)c2ccccc21`, the inhibition was 13.9% (inactive).

Take `Cc1cc(Oc2ccc(Cl)cc2)nc(SCC(=O)c2ccccc2)n1`: the inhibition was 95.7% (active).

As for `CCOC(=O)N1CCN(Cc2nc(N)nc(Nc3ccc(C)cc3)n2)CC1`, the inhibition is 3.79% (inactive).

In the case of `COc1ccc(/C=C/CN2CCN(Cc3ccc(C)cc3)C(CCO)C2)cc1` (stereo not drawn), the inhibition is 67.4% (active).

With `Cc1nnc(N/N=C/C2CC=CCC2)[nH]c1=O` (stereo not drawn), the inhibition was -5.21% (inactive).

As for `COc1cccc(/C=N/NC(=O)c2cccc([N+](=O)[O-])c2)c1OS(=O)(=O)c1ccc(C)cc1`, the inhibition is 55.1% (active).

Regarding `CC(C)CC(=O)NC(=S)NNC(=O)c1cccc([N+](=O)[O-])c1`, the inhibition is 7% (inactive).

Consider `COCCn1nnnc1C(c1cc2ccc(OC)cc2[nH]c1=O)N1CCc2ccccc2C1` (stereo not drawn), for which the inhibition is 5.04% (inactive).

For `CCOC(=O)N1CCN(C(=O)c2ccccc2N(Cc2ccccc2)S(=O)(=O)c2ccc(OC)cc2)CC1`, the inhibition is 43.4% (inactive).

Take `O=C(CCCCn1c(=O)[nH]c2ccccc2c1=O)NCc1ccc2c(c1)OCO2`: the inhibition was 4.03% (inactive).

Regarding `Oc1cccc2ccc(/C=C/c3ccc(Br)s3)nc12`, the inhibition is -3.7% (inactive).

Turning to `c1ccc2c(NCC3CCCO3)nc(-c3ccncc3)nc2c1` (stereo not drawn), the inhibition is 3.5% (inactive).

Consider `Cc1cc(C(=O)COc2ccccc2[N+](=O)[O-])c(C)n1-c1cccc(S(=O)(=O)N2CCOCC2)c1`, for which the inhibition is 98.9% (active).

In the case of `CN(C(=O)CSc1nnc(Nc2ccccc2)s1)C1CCS(=O)(=O)C1` (stereo not drawn), the inhibition was -3.39% (inactive).

As to `Cc1ccc(COc2ccc(C(=O)NN)cc2)cc1`, the inhibition was -1.34% (inactive).

As for `COc1ccc(C2CC(c3ccc(C)cc3)Nc3nc(N)nn32)cc1` (stereo not drawn), the inhibition is 3.08% (inactive).

Regarding `O=C(Nc1ccc(F)c([N+](=O)[O-])c1)C1CC(=O)N(Cc2ccccc2)C1` (stereo not drawn), the inhibition was 8.12% (inactive).

For `Cc1cc(C(=O)N/N=C/c2ccccc2[N+](=O)[O-])c(C)o1`, the inhibition was -4.59% (inactive).

`CC(=O)N1CCN(c2cccc(C)c2C)CC1`: the inhibition was -2.3% (inactive).

Consider `Cc1ccc(S(=O)(=O)N(C)C)cc1NC(=O)COC(=O)C1COc2ccccc2O1` (stereo not drawn), for which the inhibition is 4.18% (inactive).

As to `O=C(CSc1c2c(nc3ccc(Cl)cc13)CCCC2)NCc1ccco1`, the inhibition is 39.9% (inactive).

`O=C(CSc1nc2ccc(Nc3nc(N4CCOCC4)nc(N4CCOCC4)n3)cc2s1)NCc1ccco1`: the inhibition is 66% (active).

For `CNC(=O)c1ccsc1NC(=O)c1ccc(S(=O)(=O)N2CCc3ccccc32)cc1`, the inhibition is 89.2% (active).

Turning to `CCOC(=O)C1CCN(c2ncnc3c2c(-c2ccccc2)cn3-c2ccc(C)cc2)CC1`, the inhibition is -6.27% (inactive).

With `O=C(Nn1cnc2ccccc2c1=O)c1ccc([N+](=O)[O-])cc1Cl`, the inhibition is -9.04% (inactive).

Consider `COCCOC(=O)C1=C(C)NC(=O)NC1c1ccc(Cl)cc1` (stereo not drawn), for which the inhibition is -1.33% (inactive).

For the molecule `O=C(c1ccc(N2CCOCC2)c([N+](=O)[O-])c1)N1CCN(S(=O)(=O)c2cccs2)CC1`, the inhibition is 26.9% (inactive).

`COc1ccc(CC(NC(C)=O)C(=O)NC2CCN(C(=O)C3CC3)CC2)cc1OC` (stereo not drawn): the inhibition is -1.59% (inactive).

In the case of `Cc1nc(Nc2ccc(S(=O)(=O)N3CCCC3)cc2)c2nnn(Cc3ccccc3)c2n1`, the inhibition was 0.17% (inactive).

Take `O=C(NCc1ccccc1Cl)C1CCN(S(=O)(=O)N2CCOCC2)CC1`: the inhibition was -5.43% (inactive).

For the molecule `Cc1cccc(C(=O)NCCCN2CCCC2=O)c1`, the inhibition was -4.51% (inactive).

`O=C(NCc1nnc(SCC(=O)N2CCCc3ccccc32)o1)c1ccccc1F`: the inhibition was -5.95% (inactive).

On to `O=C(C(=O)N1CCc2ccccc2C1)c1c[nH]c2ccccc12`, for which the inhibition is 4.91% (inactive).

For the molecule `Cn1c(=O)c(=O)n(C)c2cc(S(=O)(=O)NCCc3ccccc3)ccc21`, the inhibition is 18.8% (inactive).

Consider `CN(C)c1ccc(C=NCCc2ccc(S(N)(=O)=O)cc2)cc1`, for which the inhibition was 3.91% (inactive).

Turning to `O=C(NNC(=O)C1CCN(c2ncccn2)CC1)c1ccccc1`, the inhibition is -7.74% (inactive).

Take `Cc1ccc([N+](=O)[O-])c(OCCCNCC(C)O)c1` (stereo not drawn): the inhibition is -0.76% (inactive).

For `CCOc1ccc(-n2c(O)c(/C=N/Nc3nnc(C)c(=O)[nH]3)c3ccccc3c2=O)cc1`, the inhibition was 3.53% (inactive).

On to `O=C(Nc1cc(-c2nn(CC(=O)N3CCCCC3)c(=O)c3ccccc23)ccc1N1CCOCC1)c1ccc(Cl)cc1`, for which the inhibition is 0.47% (inactive).

On to `Cc1cc(C)c(NC(=O)c2oc3ccccc3c2COc2ccccc2)c(C)c1`, for which the inhibition was 62.7% (active).

For the molecule `O=c1c2c(nc3n1CCCCC3)sc1c(O)cccc12`, the inhibition was -1.41% (inactive).

For `COc1cccc(OC)c1C(=O)NC(=S)NCc1ccco1`, the inhibition was 0.66% (inactive).

Turning to `CCC(=O)NCCc1nc2ccccc2n1CC`, the inhibition is -0.68% (inactive).

Consider `Cc1cc(C)nc(N2CCC(C(=O)Nc3ccc4c(c3)OCCO4)CC2)n1`, for which the inhibition is -3.98% (inactive).

On to `COc1ccccc1C(c1nnnn1CC1CCCO1)N1CCN(c2ccccc2)CC1` (stereo not drawn), for which the inhibition is 6.1% (inactive).

As for `CC1(C)CC(N(Cc2ccccc2)C(=O)Cc2ccccc2)CCO1` (stereo not drawn), the inhibition is 3.41% (inactive).

With `CCOC(=O)C1=C(CN2CCc3ccccc32)NC(=O)NC1c1cccc([N+](=O)[O-])c1` (stereo not drawn), the inhibition was 82.8% (active).

With `O=C(c1cccc(F)c1)N1CCN(c2ccc([N+](=O)[O-])c(N3CCCCC3)c2)CC1`, the inhibition was 4.09% (inactive).

Regarding `CCOc1ccc(C(CC(=O)O)NC(=O)C23CC4CC(CC(C4)C2)C3)cc1OC` (stereo not drawn), the inhibition was 3.74% (inactive).

In the case of `O=C(NCc1ccco1)c1nn2cccnc2c1Cl`, the inhibition was -2.79% (inactive).

For `COc1ccc2nc(Nc3nc(-c4ccncc4)cs3)sc2c1`, the inhibition is 7.68% (inactive).

With `COc1cc(OC)nc(S(C)(=O)=O)n1`, the inhibition is -0.01% (inactive).

`Cc1nc2ccc(C(=O)N3CCN(c4ccccc4)CC3)cc2s1`: the inhibition is -9.02% (inactive).

As to `Cc1c(C(=O)Nc2ccccc2)sc2nc3n(c(=O)c12)CCCCC3`, the inhibition is 61.8% (active).

On to `CN1CCN(CCCNC(=O)c2cc3c(=O)oc4ccccc4c3s2)CC1`, for which the inhibition was 0.79% (inactive).

For `O=C(O)CCn1c(SCc2cc(=O)n3ccccc3n2)nc2ccsc2c1=O`, the inhibition was -0.88% (inactive).

As to `CC(C)OC(=O)CN1C(=O)c2ccccc2C1=O`, the inhibition is 14.7% (inactive).

In the case of `COc1cc(C)c(S(=O)(=O)N2CCOCC2)c(C)c1C`, the inhibition is -1.23% (inactive).

In the case of `COc1ccc(OC)c(NC(=O)CN(Cc2ccc(Cl)cc2)S(C)(=O)=O)c1`, the inhibition is 90.1% (active).

Consider `CC1=CC(C)(C)Nc2ccc(OC(=O)CN3C(=O)C4CCCCC4C3=O)cc21` (stereo not drawn), for which the inhibition was 100% (active).

In the case of `Cc1cc(C(=O)N/N=C\C(Br)=C\c2ccccc2)c(C)o1`, the inhibition is 12.7% (inactive).

`CCCCS(=O)c1snnc1C` (stereo not drawn): the inhibition was -4.06% (inactive).

Consider `CCCc1cc(=O)[nH]c(SCC(=O)N2CCN(S(=O)(=O)c3ccc(C)cc3C)CC2)n1`, for which the inhibition is 63% (active).

Take `O=C(Nc1ccc2c(c1)CCC2)c1cccc(S(=O)(=O)Nc2ccccc2Cl)c1`: the inhibition was 95.5% (active).

For the molecule `Cc1c(C(=O)Nc2cccc(-c3nnc4n3CCCCC4)c2)oc2ccccc12`, the inhibition was 27.1% (inactive).

As for `C/C(=N\NC(=O)OC(C)(C)C)c1ccc[nH]1`, the inhibition is -3.24% (inactive).

As for `CCCCNC(=O)c1ccc(-n2c(=S)[nH]c3ccccc3c2=O)cc1`, the inhibition is 2.08% (inactive).

For the molecule `Nc1nnc(SCn2nnc3ccccc3c2=O)s1`, the inhibition was -7.44% (inactive).

Regarding `O=C(O)CCCc1ccccc1`, the inhibition was -5.59% (inactive).

As for `O=C(COC(=O)C1CCCCC1)Nc1ccc([N+](=O)[O-])cc1`, the inhibition is -5.31% (inactive).

Turning to `Cc1ccc2nc(-c3ccncc3)cc(C(=O)Nc3ccc4c(c3)OCCO4)c2c1`, the inhibition is 5.91% (inactive).

Consider `CC(Sc1nnnn1C1CCCCC1)C(=O)O` (stereo not drawn), for which the inhibition was -5.74% (inactive).

With `C=C(C)C1CC=C(C)/C(=N/NC(=O)CCCNc2cccc(C)c2)C1` (stereo not drawn), the inhibition is -1.55% (inactive).

For `Cn1c(=O)c2c(nc(N3CCCCCC3)n2CC(=O)c2ccc(Br)cc2)n(C)c1=O`, the inhibition was -0.4% (inactive).

With `C=CCc1ccc(OCC(O)CN2CCN(Cc3ccccc3)CC2)c(OC)c1` (stereo not drawn), the inhibition was 87.8% (active).

For the molecule `Cc1cc(N)n2nc(-c3ccc(C(C)(C)C)cc3)cc2n1`, the inhibition is 80.3% (active).

With `CCN(CC(=O)NC(=O)NCc1ccccc1)Cc1nc2ccccc2c(=O)[nH]1`, the inhibition is -3.9% (inactive).

For `CC(=O)c1ccc(NC(=O)C(C)N(C)CC(=O)Nc2ccccc2Cl)cc1` (stereo not drawn), the inhibition was 12.8% (inactive).

As to `COc1ccc(NC(=S)Nc2ccc(S(N)(=O)=O)cc2)c(C)c1`, the inhibition is 5.95% (inactive).

As to `COc1cc(NS(=O)(=O)c2ccc(NC(=O)c3ccc(S(=O)(=O)N4CCCCC4)cc3)cc2)ncn1`, the inhibition is -2.97% (inactive).

For `Fc1cc(F)c2nc(N3CCOCC3)sc2c1`, the inhibition is -5.44% (inactive).

`COc1cc(NS(=O)(=O)c2ccc(NC(=O)CN3C(=O)c4ccccc4C3=O)cc2)ncn1`: the inhibition was 4.83% (inactive).

Regarding `CCOC(=O)c1cc2n(c1N)-c1ccccc1C2=O`, the inhibition was 1.96% (inactive).

For `Cc1cccc(NC(=S)NCCN(C2CCCCC2)C2CCCC2)c1`, the inhibition was 37.4% (inactive).

Take `Cc1cccc(NC(=S)NCc2ccc3[nH]c4c(c3c2)CCCC4)c1`: the inhibition is 11.1% (inactive).

Take `Cc1ccc(OCCCCN2CCCCC2)c(Br)c1`: the inhibition was 97.8% (active).

Turning to `CC(=O)N/N=C/c1cc2c(cc1[N+](=O)[O-])OCO2`, the inhibition is -2.52% (inactive).

In the case of `CCOC(=O)c1ccccc1NC(=O)CSc1nc2ccccc2c(=O)[nH]1`, the inhibition was 6.6% (inactive).

In the case of `CC(C)OCC(O)CN1CCN(C(c2ccccc2)c2ccccc2)CC1` (stereo not drawn), the inhibition was 0.57% (inactive).

Turning to `O=C(c1ccc(CSc2ccccc2)cc1)N1CCCCCC1`, the inhibition is -6.75% (inactive).

For the molecule `COCCNC(=O)c1ccc(N2CCC3(CC2)OCCO3)c([N+](=O)[O-])c1`, the inhibition is 73.7% (active).
